Where “and” joins values, the source holds several entries; their conditions need not be identical. Identical values can stand only once. Among all 230,000 compounds or so, about 3,600 (1.6%) were called active. Another 15% or so got no clear call; they are omitted. What follows is part of a selection rich in actives, with near analogues and random picks from the rest. Values without a mark were called inactive. Calls follow the shape of the dose curve; as a rule, active = well fitted inhibition curve with a large enough effect (not every such curve was filed as active); inconclusive = small, poorly fitted or top-dose-only effect, or another doubt; inactive = no such curve, though single readings can be large or run the other way.
Target: Lysine-specific demethylase 4E (Homo sapiens) (UniProt B2RXH2)
Sequence (B2RXH2 1-337 limits assumed): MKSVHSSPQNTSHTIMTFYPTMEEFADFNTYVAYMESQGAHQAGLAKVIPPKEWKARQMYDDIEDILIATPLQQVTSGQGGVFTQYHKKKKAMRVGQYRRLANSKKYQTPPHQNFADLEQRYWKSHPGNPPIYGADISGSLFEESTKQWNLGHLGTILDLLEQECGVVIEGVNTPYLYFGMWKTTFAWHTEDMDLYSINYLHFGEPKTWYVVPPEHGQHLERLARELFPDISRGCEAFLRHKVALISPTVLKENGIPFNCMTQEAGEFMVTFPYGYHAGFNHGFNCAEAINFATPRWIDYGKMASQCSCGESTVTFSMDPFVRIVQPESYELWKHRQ
Assay: qHTS Assay for Inhibitors of Human Jumonji Domain Containing 2E (JMJD2E)
Settings: JMJD2E catalytic domain, FDH-coupled NADH fluorescence (FDH is formaldehyde dehydrogenase); series mostly up to 57.1 µM; activity change, negative = inhibition: at the top concentration
Also: nearly all actives have a fitted effect of over 50% in size.
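For activity change, negative = inhibition in this document: 0% = wells with enzyme and -100% = buffer wells without enzyme.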
Potency is read from the fitted curve at half-maximal effect.

In order of rising “activity change, negative = inhibition” value:
1. O=C(COC(=O)c1ccc[nH]c1=O)Nc1ccc2c(c1)OC(F)(F)O2  -31.1%
2. Nc1ccccc1Sc1ccc(C(F)(F)F)cc1[N+](=O)[O-]  -29.3%
3. Oc1ccc(/C=N/Nc2nc(-c3ccccc3F)nc3ccccc23)c(O)c1  -27.2%
4. O=C(N/N=C\c1cc(Br)c(Br)o1)C1COc2ccccc2O1 (configuration not stated)  -26.6%
5. CCCC(=O)N1c2ccc(-c3csc(N)n3)cc2CC1C (configuration not stated)  -25.3%
6. O=C(NCC(c1cccs1)N1CCOCC1)c1cc(-c2ccccn2)nc2ccccc12 (configuration not stated)  -21.6%
7. CSc1ccccc1NC(=O)CN(C)CC(=O)Nc1cccc(Br)c1  -20.7%
8. COc1cc(/C=C2/C(=O)NN(c3ccc(F)cc3)C2=O)cc([N+](=O)[O-])c1O  -19.9%
9. CC(C)OCCCNC(=O)c1ccc(C2SCC(=O)N2Cc2ccco2)cc1 (configuration not stated)  -12.8%
10. Cc1ccc(NNC(=O)c2c(F)cccc2Cl)cc1Cl  -12.8%
11. CCC(=O)/C=C1\Sc2ccccc2N1CC  -12.4%
12. Cc1ccc(CN(Cc2cccnc2)C(=S)Nc2cc(Cl)ccc2C)cc1  -10%
13. Oc1c(C=Nc2cccc3nsnc23)ccc2ccccc12  -9.64%
14. S=c1[nH]nc(COc2ccccc2)n1-c1ccccc1  -9.54%
15. NC(=O)COc1ccc(NC(=O)c2ccccc2-c2ccccc2)cc1  -9.16%
16. COCCNc1nc(-c2ccccc2)nc2c1oc1ccccc12  -8.99%
17. COCCNC(=O)/C(C#N)=C/c1cccc(OCc2ccccc2)c1  -8.01%
18. Nc1ccccc1SCc1cc([N+](=O)[O-])cc2c1OCOC2  -7.45%
19. CCN1/C(=C/c2ccc3ccc(C)cc3[n+]2CC)Sc2ccccc21  -7.04%
20. OCCC1CN(Cc2ccc(Oc3ncccn3)cc2)CCN1CCc1ccccc1 (configuration not stated)  -5.89%
21. CCOC(=O)C1=C(c2ccccc2)NC(=S)NC1c1ccc(Cl)cc1 (configuration not stated)  -5.72%
22. CCOC(=O)/C(C#N)=C/c1ccc(N2CCCCC2)cc1  -5.46%
23. Cc1ccc(C)c(SCc2nc3sc(C(=O)O)c(C)c3c(=O)[nH]2)c1  -5.22%
24. COc1ccccc1OCC(=O)O/N=C(\N)c1ccccn1  -4.76%
25. CN(c1ccccn1)c1ncnc2[nH]ncc12  -4.74%
26. COc1ccc(NS(=O)(=O)c2ccc(O)c(C(=O)OCC(=O)NC3CCCCC3)c2)cc1  -4.29%
27. O=c1c(-c2ccc(Cl)cc2)[n+]([O-])c2ccccc2n1OCc1nc2ccccc2[nH]1  -4.14%
28. CC(C)(C)C(=O)/C(C#N)=C/c1ccc(O)cc1  -3.99%
29. O=S(=O)(Nc1n[nH]c(C(F)(F)F)n1)c1ccccc1  -3.67%
30. Cc1ccc(OCc2n[nH]c(=S)n2-c2ccc(C)cc2)cc1  -3.16%
31. CCOC(=O)c1ccc(N=C2SC(C(=O)NC)CC(=O)N2CCc2ccccc2)cc1 (configuration not stated)  -2.87%
32. CC(C)[C@@H](CC(=O)N[C@@H]1CCNC[C@H]1C(=O)N[C@H](CC(=O)N[C@@H](CCC(=O)O)CC(=O)O)Cc1ccccc1)NC(=O)C[C@H](CO)NC(=O)[C@@H]1CNCC[C@H]1N  -2.84%
33. Cn1c(CSCC(=O)Nc2ccccc2)nnc1SCc1ccccc1  -1.73%
34. Cc1nnc(SC(C(=O)c2ccccc2)c2ccccc2)[nH]c1=O (configuration not stated)  -1.45%
35. O=c1[nH]c(CSc2ccccc2)nc2c1oc1ccccc12  -0.198%
36. Oc1c(Br)cccc1/C=N/Nc1c(F)c(F)c(F)c(F)c1F  0.236%
37. O=C(Nc1ccc(F)cc1)c1cc2c(s1)CCCC2  0.588%
38. Cc1cc(=O)[nH]c(SCC(N)=O)c1C#N  0.748%
39. Cc1nc2cccnc2nc1C  1.81%
40. COc1ccc(/C=C/C(=O)Nc2ccc(C)cc2)cc1S(=O)(=O)N1CCOCC1  1.97%
41. CC(C)C[C@H](CO)Nc1nc(N(C)c2cccc(Cl)c2)c2ncn(C(C)C)c2n1  2.12%
42. COC(=O)N(NC(=O)C(O)(C(C)C)C(C)C)c1ccccc1  2.87%
43. Cc1cc(N2CCN(c3ccccc3)CC2)nc(N2CCOCC2)n1  3.11%
44. O=C(Nc1cccc(S(=O)(=O)NC2=NCCC2)c1)C1CCCCC1  3.5%
45. COc1ccc(OC)c(-n2c(-c3ccn[nH]3)n[nH]c2=S)c1  3.77%
46. COc1ccc(CCNC(=O)CCCCn2c(=O)[nH]c3ccccc3c2=O)cc1OC  3.97%
47. Cc1c(C)c(C)c2[nH]c(=S)[nH]c2c1C  5.54%
48. CC(=O)Nc1nc2c(s1)C(=O)NCC(C)(C)C2  6.1%
49. CC(C)C[C@@H](CC(=O)N[C@@H](CCC(=O)O)CC(=O)O)NC(=O)[C@@H]1CCCC[C@H]1NC(=O)C[C@@H](NC(=O)C[C@H](CO)NC(=O)[C@@H]1CCCC[C@H]1N)C(C)C  6.67%
50. Cc1noc(C)c1COC(=O)COc1ccc(-c2ccccc2)cc1  7.05%
51. c1ccc(-n2cccc2)c(N2CCCCC2)c1  7.49%
52. CCOC(=O)NC(=O)/C(C#N)=C\c1ccccc1  8.09%
53. COc1ccc(Cc2nnc(SC)[nH]c2=O)cc1  8.09%
54. Cc1ccc(NC(=O)/C(=C\c2ccccc2)NC(=O)c2ccco2)cc1  8.1%
55. Cc1cccc(-n2cc(CN3CCN(C(=O)c4ncn[nH]4)CC3)c(-c3cccc(F)c3)n2)c1  8.66%
56. COc1ccccc1NC(=S)N1CCN(C(c2ccccc2)c2ccccc2)CC1  12.1%
57. Cc1onc(C(=O)NN)c1-c1csc(COc2ccccc2)n1  33.8%

In the case of `CC(C)(C)C(=O)OCc1nc(-c2ccc(O)c(O)c2)cs1`, the Potency is reported as 12.6 µM (active).
`Oc1ccc(/C=N/NC2=NCCCCC2)c(O)c1` was tested, and the Potency was 22.4 µM (active).
In the case of `O=c1[nH]c(=S)[nH]c2[nH]c(=S)[nH]c12`, the Potency is reported as 28.2 µM (active).
In the case of `Nc1ccccc1SC(C[N+](=O)[O-])c1ccccc1` (configuration not stated), the Potency is reported as 6.31 µM (active).
`COc1ccc(OCc2n[nH]c(=S)n2N)cc1` was tested, and the Potency was 15.8 µM (active).
`CCN1/C(=C\c2ccc3ccccc3[n+]2CC)Sc2cc(C)ccc21` was tested, and the Potency was 1.41 µM (active).
With `CC(C)C[C@@H](CC(=O)N[C@@H](CCC(=O)O)CC(=O)O)NC(=O)[C@@H]1CCCC[C@H]1NC(=O)C[C@@H](NC(=O)C[C@H](Cc1c[nH]c2ccccc12)NC(=O)[C@@H]1CCCC[C@H]1N)C(C)C` the Potency was 15.8 µM (active).
`Cc1cc(=O)[nH]c(S)c1C#N` was tested, and the Potency was 28.2 µM (active).
For `Cc1cc(=O)[nH]c(=S)[nH]1`, the Potency was “inactive”.
`CC(C)(C)c1ccc(/C=C2\Oc3c(ccc(O)c3CN3CCN(CCO)CC3)C2=O)cc1` was tested, and the Potency was 14.1 µM (active).
`N#C/C(=C\c1ccc(O)c(O)c1)C(=O)NCc1ccccc1` was tested, and the Potency was 15.8 µM (active) and 20 µM (active).
`N#C/C(=C\c1ccc(O)c(O)c1)C(N)=O` was tested, and the Potency was 7.08 µM (active).
`Oc1ccc2ccccc2c1N=Nc1nccs1` was tested, and the Potency was 28.2 µM (active).
For `Oc1ccc(N=Nc2nccs2)c(O)c1`, the Potency was 8.91 µM (active).
In the case of `COc1ccc(Cc2nnc(N/N=C/c3ccccc3O)[nH]c2=O)cc1OC`, the Potency is reported as 6.31 µM (active).
